Paper PMC11006913

The sequences below were run against T1, NKX2-4 (Homo sapiens, UniProt Q9H2Z4 175-261, R246Q) (assay: PBM; 200 nM protein, PBS). Conditions: dsDNA, one strand shown.
T1 sequence: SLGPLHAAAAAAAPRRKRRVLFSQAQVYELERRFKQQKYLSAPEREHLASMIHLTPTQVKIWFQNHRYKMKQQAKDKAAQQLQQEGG
With ACCGCAAC the binding signal was 9.62 upbm affinity estimate (log intensity, higher = more binding, comparable within an allelic series).
In the case of AGTATCTC, the binding signal is reported as 11.6 upbm affinity estimate (log intensity, higher = more binding, comparable within an allelic series).
In the case of CCGCCATA, the binding signal is reported as 9.84 upbm affinity estimate (log intensity, higher = more binding, comparable within an allelic series).
For ACCTGCAG, the binding signal was 9.76 upbm affinity estimate (log intensity, higher = more binding, comparable within an allelic series).
In the case of ATCGGAGC, the binding signal is reported as 10 upbm affinity estimate (log intensity, higher = more binding, comparable within an allelic series).
With ACACTCAA the binding signal was 12.8 upbm affinity estimate (log intensity, higher = more binding, comparable within an allelic series).
In the case of AGACTGAC, the binding signal is reported as 9.64 upbm affinity estimate (log intensity, higher = more binding, comparable within an allelic series).
With CCCGGTGC the binding signal was 9.25 upbm affinity estimate (log intensity, higher = more binding, comparable within an allelic series).
In the case of CGCCACAA, the binding signal is reported as 9.79 upbm affinity estimate (log intensity, higher = more binding, comparable within an allelic series).
With ACCGTTAC the binding signal was 9.92 upbm affinity estimate (log intensity, higher = more binding, comparable within an allelic series).
In the case of ACCACTCA, the binding signal is reported as 12.8 upbm affinity estimate (log intensity, higher = more binding, comparable within an allelic series).
For GCTATAGC, the binding signal was 9.91 upbm affinity estimate (log intensity, higher = more binding, comparable within an allelic series).
ACTATAAG was tested, and the binding signal was 11.8 upbm affinity estimate (log intensity, higher = more binding, comparable within an allelic series).
GCGGGCCC was tested, and the binding signal was 9.68 upbm affinity estimate (log intensity, higher = more binding, comparable within an allelic series).
In the case of CACTTCAC, the binding signal is reported as 12.9 upbm affinity estimate (log intensity, higher = more binding, comparable within an allelic series).
For ATCGGTCC, the binding signal was 9.95 upbm affinity estimate (log intensity, higher = more binding, comparable within an allelic series).
With CGGTCGAC the binding signal was 9.39 upbm affinity estimate (log intensity, higher = more binding, comparable within an allelic series).
For CCCGGCAG, the binding signal was 9.61 upbm affinity estimate (log intensity, higher = more binding, comparable within an allelic series).
CGTTGTCC was tested, and the binding signal was 9.81 upbm affinity estimate (log intensity, higher = more binding, comparable within an allelic series).
For CCCAGACG, the binding signal was 9.46 upbm affinity estimate (log intensity, higher = more binding, comparable within an allelic series).
ATGAGTAC was tested, and the binding signal was 12.7 upbm affinity estimate (log intensity, higher = more binding, comparable within an allelic series).
ACTTATCC was tested, and the binding signal was 12.1 upbm affinity estimate (log intensity, higher = more binding, comparable within an allelic series).
AGTGGTTC was tested, and the binding signal was 12.1 upbm affinity estimate (log intensity, higher = more binding, comparable within an allelic series).
For CGGGTACG, the binding signal was 9.6 upbm affinity estimate (log intensity, higher = more binding, comparable within an allelic series).
With GGTACTCA the binding signal was 12.9 upbm affinity estimate (log intensity, higher = more binding, comparable within an allelic series).
With CACTCTTA the binding signal was 12.8 upbm affinity estimate (log intensity, higher = more binding, comparable within an allelic series).
GTCTCGCA was tested, and the binding signal was 9.64 upbm affinity estimate (log intensity, higher = more binding, comparable within an allelic series).
For ACAAGTAC, the binding signal was 12.9 upbm affinity estimate (log intensity, higher = more binding, comparable within an allelic series).
In the case of ACGGCCCG, the binding signal is reported as 9.64 upbm affinity estimate (log intensity, higher = more binding, comparable within an allelic series).
For CTGAAAAG, the binding signal was 11.1 upbm affinity estimate (log intensity, higher = more binding, comparable within an allelic series).
ATCGTGCC was tested, and the binding signal was 9.95 upbm affinity estimate (log intensity, higher = more binding, comparable within an allelic series).
In the case of ATCCGGCC, the binding signal is reported as 9.9 upbm affinity estimate (log intensity, higher = more binding, comparable within an allelic series).
For GCACTACA, the binding signal was 11.9 upbm affinity estimate (log intensity, higher = more binding, comparable within an allelic series).
In the case of AAGTGGAA, the binding signal is reported as 12.9 upbm affinity estimate (log intensity, higher = more binding, comparable within an allelic series).
In the case of ACGGCGCC, the binding signal is reported as 9.67 upbm affinity estimate (log intensity, higher = more binding, comparable within an allelic series).

These sequences were tested against T2, NKX2-6 (Homo sapiens, UniProt A6NCS4 118-204, F151L) (assay: PBM; 200 nM protein, PBS). Conditions: dsDNA, one strand shown.
T2 sequence: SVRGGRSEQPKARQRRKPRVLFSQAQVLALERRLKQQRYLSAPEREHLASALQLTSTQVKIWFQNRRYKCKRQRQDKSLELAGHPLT
For ACACTCAA, the binding signal was 10.6 upbm affinity estimate (log intensity, higher = more binding, comparable within an allelic series).
For CACTTCAC, the binding signal was 10.7 upbm affinity estimate (log intensity, higher = more binding, comparable within an allelic series).
AAGTGGAA was tested, and the binding signal was 10.6 upbm affinity estimate (log intensity, higher = more binding, comparable within an allelic series).

The sequences below were run against NKX3-2 (Homo sapiens, UniProt P78367 192-278, P234S) (assay: PBM; 200 nM protein, PBS). Conditions: dsDNA, one strand shown.
NKX3-2 (Homo sapiens, UniProt P78367 192-278, P234S), sequence (P78367 192-278 P234S): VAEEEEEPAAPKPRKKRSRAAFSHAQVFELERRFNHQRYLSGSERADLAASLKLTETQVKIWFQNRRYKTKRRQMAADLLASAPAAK
In the case of ACCACTCA, the binding signal is reported as 12.5 upbm affinity estimate (log intensity, higher = more binding, comparable within an allelic series).
For GGTACTCA, the binding signal was 12.5 upbm affinity estimate (log intensity, higher = more binding, comparable within an allelic series).
In the case of CACTCTTA, the binding signal is reported as 12.5 upbm affinity estimate (log intensity, higher = more binding, comparable within an allelic series).
In the case of CACTCAAA, the binding signal is reported as 12.3 upbm affinity estimate (log intensity, higher = more binding, comparable within an allelic series).
ATCCACTC was tested, and the binding signal was 12.5 upbm affinity estimate (log intensity, higher = more binding, comparable within an allelic series).

The sequences below were run against NKX3-2 (Homo sapiens, UniProt P78367 192-278) (assay: PBM; 200 nM protein, PBS). Conditions: dsDNA, one strand shown.
NKX3-2 (Homo sapiens, UniProt P78367 192-278), sequence (P78367 192-278): as the sequence (P78367 192-278 P234S) above, with S43P counted along it
ACCACTCA was tested, and the binding signal was 12.6 upbm affinity estimate (log intensity, higher = more binding, comparable within an allelic series).
GGTACTCA was tested, and the binding signal was 12.6 upbm affinity estimate (log intensity, higher = more binding, comparable within an allelic series).
With CACTCTTA the binding signal was 12.6 upbm affinity estimate (log intensity, higher = more binding, comparable within an allelic series).
With CACTCAAA the binding signal was 12.3 upbm affinity estimate (log intensity, higher = more binding, comparable within an allelic series).
